Source: ChEMBL document CHEMBL1157539, “Thousands of chemical starting points for antimalarial lead identification” (Nature, 2010)

What was measured:
Format in all cases: functional
[1] = tested on: Plasmodium falciparum; assay: GSK_TCMDC: Inhibition of Plasmodium falciparum 3D7 in whole red blood cells, using parasite LDH activity as an index of growth. Test compounds present at 2uM
[2] = tested on: Plasmodium falciparum; assay: GSK_TCMDC: Inhibition of Plasmodium falciparum Dd2 in whole red blood cells, using parasite LDH activity as an index of growth. Test compounds present at 2uM
[3] = tested on: HepG2; assay: GSK_TCMDC: Percent inhibition of human HepG2 cell line. Test compounds present at 10uM.

Row | SMILES | Inhibition [1] | Inhibition [2] | Inhibition [3]
1 | CCn1c(Sc2ccc(C#N)c([N+](=O)[O-])c2)nnc1-c1cc(OC)cc(OC)c1 | 93% | 82% | 7%
2 | Cc1ccc([S+]([O-])Cc2ccc(Cl)cc2)cc1 (stereo not given) | 98% | 5% | 8%
3 | CC(=O)Nc1ccc(NC(=O)c2cc(-c3cc(Cl)ccc3O)n[nH]2)cc1 | 100% | 100% | 1%
4 | CC(=NNC(S)=NC(C)(C)C)c1ccccn1 | 99% | 100% | 63%
5 | CC(=O)Nc1ccc(CNC2Cc3ccc(-c4ccc(Cl)c(Cl)c4)cc3C2)cc1 (stereo not given) | 89% | 7% | 49%
6 | CN(C)c1ccc(-c2ccc(C(=O)NC3CCN(Cc4cccc(C(F)(F)F)c4)CC3)s2)cc1.O=C(O)C(F)(F)F | 96% | 77% | 35%
7 | Cc1cc(NC2CCCC2)nc(Nc2ccc(F)cc2)n1 | 100% | 74% | 22%
8 | COCCn1c(-c2cccc(Cl)c2)nn(-c2ccc([N+](=O)[O-])cc2Cl)c1=S | 100% | 99% | 2%
9 | CS(=O)(=O)N1CC2(CCN(CCC(NC(=O)NCc3ccc(Cl)c(Cl)c3)c3ccc(Cl)c(Cl)c3)CC2)c2ccccc21 (stereo not given) | 89% | 59% | 19%
10 | O=C(/C=C/c1ccc(Cl)c(Cl)c1)NCCCCCN1CCC(NC(=O)Nc2cc(F)ccc2F)CC1 | 98% | 22% | 78%
11 | COc1cccc2c(NN=Cc3ccc(Cl)cc3)ccnc12 | 99% | 39% | 26%
12 | O=C(Nc1cccc(Cl)c1N1CCOCC1)C(Cl)(Cl)Cl | 96% | 95% | 3%
13 | O=C(/C=C/c1ccc(Cl)c(Cl)c1)NCCCCCCN1CCN(C(=O)Nc2ccc(C(F)(F)F)cc2)CC1 | 100% | 44% | 42%
14 | COc1ccc2nccc([C@@H](O)CN3CCC(NCc4ccc5c(c4)sc(=O)n5C)CC3)c2c1.O=C(O)C(=O)O | 100% | 72% | 10%
15 | COc1ccc(NCc2cccc(-c3cccc(CNCCc4ccccc4)c3)c2)cc1.O=C(O)C(F)(F)F | 96% | 14% | 41%
16 | O=C(Nc1ccc(F)c(C(F)(F)F)c1)N[C@H]1CCN(CCCCCNC(=O)C2CC2c2ccc(Cl)c(Cl)c2)C1 (stereo not given in full) | 90% | 0% | 46%
17 | O=C(Nc1cc(=O)[nH]c2nc(-c3ccccc3)nn12)C1CCCCC1 | 86% | 89% | 0%
18 | Cc1nc2nc(N)nc(N)c2c(C)c1Cc1ccccc1Cl.Cl | 93% | 0% | 63%
19 | Cc1cc(N[C@@H](CC(C)C)C(=O)NC2CCCC2)nc(NCC2CCCCC2)n1.O=C(O)C(F)(F)F | 100% | 88% | 8%
20 | CC(C)(Oc1c(C2CCN(CCCCNC(=O)c3ccc(-c4ccc(C#N)cc4)cc3)CC2)ccc2c1CCCC2)C(N)=O | 100% | 82% | 34%

Row | SMILES | Inhibition [1] | Inhibition [2] | Inhibition [3]
21 | Cc1noc(C)c1-c1ccc2c(Nc3ccccc3C(C)(C)C)c(C(=O)NCc3ccc(OC(C)C)cc3)cnc2c1.Cl | 100% | 98% | 0%
22 | Cc1nc(-c2nc(NCc3ccccn3)ncc2-c2ccsc2)sc1C | 92% | 87% | 0%
23 | CCc1ccc(CN(Cc2ccc(C)cc2)Cc2ccc(NC(C)=O)cc2)cc1 | 89% | 79% | 6%
24 | COc1ccc(C)cc1NC(=O)CSc1nc2cccnc2n1C1CCCCC1 | 89% | 78% | 14%
25 | COc1ccc(C(=O)COc2cccc(/C=C/C(=O)O)c2)cc1OC | 84% | 28% | 44%
26 | CC(C)(C)c1ccc2[nH]c(-c3ccc(/C=C/C(=O)NCc4ccc(Cl)c(Cl)c4)cc3)nc2c1 | 97% | 17% | 41%
27 | COc1ccc(C(=O)N2CCC3(CC2)C(=O)N(CC(=O)NC2CCCCC2)CN3c2ccccc2)c(OC)c1 | 100% | 99% | 4%
28 | O=C(/C=C/c1ccc(Cl)c(Cl)c1)NCCCCCN1CCCC(CCCNC(=O)Nc2ccc(C(F)(F)F)cc2)C1 (stereo not given) | 100% | 48% | 58%
29 | COc1cccc(CCN(Cc2ccccc2-c2ccc(CNC3CC(C)(C)NC(C)(C)C3)cc2)C(=O)NC2CCCCC2)c1.Cl | 100% | 99% | 97%
30 | COc1cc2nc(C)nc(Nc3ccc4c(ccn4Cc4ccccc4)c3)c2cc1OC.Cl | 100% | 99% | 2%
31 | O=C(Nc1ccccc1)N(Cc1ccccc1-c1cccc(CNCCc2ccccc2)c1)C1CCN(Cc2ccccc2)CC1.O=C(O)C(F)(F)F | 100% | 59% | 95%
32 | CC1CN(c2cnn(Cc3ccc(NC(=O)Nc4ccc(F)cc4[N+](=O)[O-])cc3)c(=O)c2Cl)CC(C)N1.O=C(O)C(F)(F)F (stereo not given) | 89% | 10% | 4%
33 | Cn1nc(C(F)(F)F)c(-c2ccc(F)cc2)c1NC(=O)Nc1ccc(F)cc1F | 100% | 98% | 11%
34 | COc1cc(CN2CCC(NC(=O)[C@H](Cc3ccccc3)NC(=O)Nc3ccc(Oc4ccccc4)cc3)C2)ccc1O (stereo not given in full) | 92% | 0% | 10%
35 | Cl.Nc1ccc(Nc2ccnc3ccc(C(F)(F)F)cc23)cc1O | 98% | 59% | 1%
36 | Cc1cc(N(C)C)nc(Nc2ccc(NC(=O)C(C)Oc3ccccc3)cc2)n1 (stereo not given) | 98% | 30% | 2%
37 | O=C(O)C(F)(F)F.O=C1CCCN1CCCNCc1ccc(-c2ccc(-c3nc4cc(F)ccc4[nH]3)cc2)cc1 | 100% | 99% | 16%
38 | CCn1c(-c2nonc2N)nc2c(-c3cccc(NC(=O)Nc4ccc(C(F)(F)F)cc4)c3)ncc(OCCCN)c21.O=C(O)C(F)(F)F | 94% | 63% | 36%
39 | O=C(NC1CC1)C1CCN(Cc2cc3ccccc3n2Cc2ccc(Cl)cc2)CC1 | 95% | 96% | 16%
40 | COc1ccnc(NCCCNCc2cn(S(=O)(=O)c3ccccc3)c3ccccc23)c1 | 99% | 18% | 57%

Row | SMILES | Inhibition [1] | Inhibition [2] | Inhibition [3]
41 | CN(C(=O)c1nn(-c2ccccn2)c2nccc(-c3cccs3)c12)C1CCCCC1 | 87% | 1% | 4%
42 | c1ccc(Oc2ccc(Nc3ccnc4cc(-c5ccc(CNCCN6CCOCC6)o5)ccc34)cc2)cc1 | 99% | 99% | 20%
43 | CCN(CCCN1CCCCC1)c1cc(C)nc(Nc2ccc(C)c(Cl)c2)n1.O=C(O)C(F)(F)F | 100% | 100% | 32%
44 | COc1cc(Nc2ccnc3cc(-c4nccs4)ccc23)ccc1OCCCc1nc2ccccc2[nH]1.Cl | 100% | 68% | 100%
45 | COc1ccc(-c2ccc(NC(=O)c3ccc(C#N)cc3)cc2)cc1CN1CCC(O)CC1.O=C(O)C(F)(F)F | 94% | 28% | 24%
46 | COc1ccc2nccc(NCC3(O)CCN(CCc4ccc5c(c4)OCCO5)CC3)c2n1.Cl | 100% | 87% | 35%
47 | Br.NC1=NC2(CCCCC2)N(OCCCCCCC2CCCCC2)C(N)=N1 | 97% | 49% | 77%
48 | O=C(NCCCCCN1CCC(c2c[nH]c3ccccc23)CC1)Nc1cccc(Br)c1 | 84% | 0% | 39%
49 | Cl.O=C(Nc1ccc2c(c1)CCN(C1CCC1)CC2)c1ccc(-c2cn3ccccc3n2)cc1 | 100% | 42% | 13%
50 | COc1ccc2nccc([C@@H](O)CN3CCC(NC(=O)/C=C/c4ccc5cc(C)[nH]c5c4)CC3)c2c1 | 97% | 93% | 7%
51 | O=C(O)C(F)(F)F.Oc1ccc(CCCNc2nc(NCc3ccccc3-c3ccccc3)nc(N3CCNCC3)n2)cc1 | 94% | 48% | 39%
52 | NC(=O)c1cccc(C(=O)Nc2cccc(-c3cccc(-c4nc5cc(F)ccc5[nH]4)c3)c2)c1 | 100% | 73% | 47%
53 | O=C(N/C(=C/c1cccc([N+](=O)[O-])c1)c1nc2ccccc2[nH]1)c1cccc(Br)c1 | 85% | 88% | 0%
54 | CCN(CC)CCOC(=O)c1ccc(NC(=O)c2cc(-c3ccc(C)cc3)nc3ccccc23)cc1.Cl | 97% | 12% | 22%
55 | O=C(Nc1cccc(-c2cccc(-c3nc4cc(F)ccc4[nH]3)c2)c1)c1c[nH]cn1 | 100% | 87% | 13%
56 | CCOC(=O)c1ccc(NC(=O)c2ccccc2C(=O)O)cc1 | 92% | 0% | 2%
57 | CC(C)C[C@H](Nc1ccc(C#N)c2ccccc12)C(=O)NC(C)(C)C12CC3CC(CC(C3)C1)C2.O=C(O)C(F)(F)F | 96% | 30% | 19%
58 | CC(C)(C)c1cc(C(=O)Nc2ccc(C(=N)N)cc2)c(O)c(C(C)(C)C)c1.O=C(O)C(F)(F)F | 100% | 88% | 4%
59 | COc1cc(NCCCNCc2cn(S(=O)(=O)c3ccccc3)c3ccccc23)nc2ccccc12 | 100% | 77% | 36%
60 | CCN(CC)CCCN1CCN(C(=O)c2cccc(-c3noc(C(F)(F)F)n3)c2)CC1 | 91% | 74% | 0%
